# Measured values from ChEMBL document CHEMBL3988442, “University of Dundee, Small-Polar-MMV Screening Library” (2021).
# The whole screen tested about 66,000 compounds, of which about 960 (1.5%) showed an effect of 50% or more. Only a selection was taken, and strong results are over-represented in it overall.
# Test system: Trypanosoma brucei
# Assay: Trypanosoma brucei 72 hour study
# Assay type: functional, organism-based
# Design: scale not given: in the data most compounds retested in dose-response had high values
Structure (SMILES),"Percent Effect (30.3 µM, […]) [%]","Percent Effect (30 µM, 30.03 µM) [%]"
COCCn1ccc2cc(NC(=O)COC)ccc21,,51.21
CC(C)n1ccnc1C1CCCN(c2ccccn2)C1 (stereo not drawn),,54.17
COCC1CC2(CCN(Cc3cccc(C#N)c3)CC2)CN1C(C)C.O=C(O)C(F)(F)F.O=C(O)C(F)(F)F (stereo not drawn),,-12.65
Cc1ccccc1-c1cc(NC(=O)NC2CCC(O)CC2)n(CCO)n1 (stereo not drawn),-152.8,
CCc1ccc(CN2C[C@@H]3COC[C@H](NS(C)(=O)=O)[C@@H]3C2)o1.O=C(O)C(F)(F)F,-9.462,
COc1ccccc1CNc1ncc(-c2cc(C)no2)c(C(C)C)n1,-4.15,
COc1cccc(CN2C[C@H]3CCNCC[C@H]3S2(=O)=O)c1,-73.82,
Cc1nccc(N[C@H]2CN(C(=O)CN3CCCC3=O)C[C@@H]2C(C)C)n1,,-19.05
COc1ccc(CN2CCn3c(CO)nnc3C2)cc1CN1CCCC1.O=C(O)CC(O)(CC(=O)O)C(=O)O,-29.63,
Cc1noc(C)c1CN1CCN(Cc2ccncc2)c2ncccc2C1.O=C(O)C(F)(F)F.O=C(O)C(F)(F)F.O=C(O)C(F)(F)F,,43.91
CN(C)C[C@@H]1CCC[C@@H]2CN(c3ncccn3)C[C@@H]21.O=C(O)C(F)(F)F,-12.16,
O=C(Cc1ccc2c(c1)CCCC2)Nc1cccnc1N1CCSCC1,,7.169
CCS(=O)(=O)c1ccccc1N1CCC(NC2CCCC2)CC1,22.61,
Oc1ccc(-c2c(-c3ccccc3)ncn2C[C@H]2CCCN2)cc1,,67.04
CN(C)c1nc2c(c(N3CCc4ccccc4C3)n1)CCNC2,,100.4
CCOc1ncccc1CNC(=O)Nc1ccc(N(C)C)nc1,-10.18,
CCN1CCN2CCCN(S(=O)(=O)c3cccc(F)c3)C2C1=O (stereo not drawn),65.65,
Fc1cccc(N2CCCC3(CN(Cc4ccccn4)CCO3)C2)c1.O=C(O)C(F)(F)F.O=C(O)C(F)(F)F.O=C(O)C(F)(F)F (stereo not drawn),1.036,
O=C(O)C(F)(F)F.O=C(O)C(F)(F)F.O=C1COC2(CCN(Cc3cccs3)CC2)CN1c1cccnc1,,-14.7
O=C(c1c(O)cc(F)cc1F)N1CCc2cnccc21,,-42.5
CCCS(=O)(=O)N1CCO[C@H]2[C@@H](Oc3cccnc3)CC[C@@H]21.O=C(O)C(F)(F)F,-3.605,

Structure (SMILES),"Percent Effect (30.3 µM, […]) [%]","Percent Effect (30 µM, 30.03 µM) [%]"
CO[C@H]1CN(C(=O)OC(C)(C)C)CC1NCc1cccn1C (stereo partly drawn),,-31.18
CCNC(=O)NCCc1csc(N2CCCC2)n1,,-10.34
CNc1cc(C)nc(N2C[C@H](NC(=O)C3CCOCC3)[C@@H](C3CC3)C2)n1,,-23.63
O=C(CN1CC(c2nc(Cc3ccccc3)no2)C1)NCC1CCCO1.O=C(O)C(=O)O (stereo not drawn),6.981,
CN1CCC(N2Cc3nc(N)ncc3C2=O)CC1,-14.03,
CC1(C)CC(N(Cc2ccncc2)Cc2cccnc2)CC(C)(C)N1.O=C(O)CC(O)(CC(=O)O)C(=O)O,3.133,
CSc1ccc(C(CNC(C)=O)N2CCc3sccc3C2)cc1 (stereo not drawn),7.525,
COc1cccc(-c2nc(C)c(C(=O)N[C@@H](CCSC)C(=O)O)s2)c1,,-41.8
O=C1CCC2(CCN(Cc3cscn3)CC2)CN1[C@H]1CC[C@H](O)CC1,,-1.213
Cc1cc2c(=O)n3c(nc2s1)CCN(C(=O)c1nn(C)cc1Cl)CC3,-11.28,
Cc1cc(C)nc(N2CCc3ccc(OC(F)F)cc3C2)n1,70.84,
CC(=O)N1CCC(N2CCC(c3nc(C)cc(C)n3)C2)CC1.O=CO (stereo not drawn),-13.11,
Cn1c(CCN2CCN(CCc3ccccc3)CC2)nc2ccccc21,,-13.15
O=C(O)C(F)(F)F.O=C(c1cccs1)N1CCCC2(COCCN(c3cccnc3)C2)C1 (stereo not drawn),-669.5,
CCOC(=O)C1(Cc2ccccc2)CCCN(Cc2nccn2CC)C1 (stereo not drawn),95.74,
CO[C@@H]1CCN(c2nnc(C)s2)C[C@@H]1Cc1ccccc1.O=C(O)C(F)(F)F,-5.303,
CCCN1CCC(NC(=O)c2ccc(F)cc2I)CC1,,80.53
O=C(O)C(F)(F)F.O=C(c1ccc[nH]1)N1CCn2cc(Cn3cccn3)nc2C1,63.53,
CN1CCCC[C@@H]2[C@H]1[C@@H](c1ccccc1)CCN2C(=O)c1cccnc1,-28.46,
Cc1cc(O)c(OCC(=O)/N=c2\[nH]c(C)cs2)cn1,,-14.8
CC(C)NC(=O)N1CC(=O)c2sc(NC3CCCCC3)nc2C1,-21.05,

Structure (SMILES),"Percent Effect (30.3 µM, […]) [%]","Percent Effect (30 µM, 30.03 µM) [%]"
Cl.O=S(=O)(N1CCCC1)N1CC[C@H](c2ccccc2)[C@H]2NCCCC[C@H]21,-20.77,
COCC(O)CN(C)c1cc(C(F)(F)F)nc(-c2cccnc2)n1 (stereo not drawn),,57.96
c1nc(N2CCCC(Cn3cncn3)C2)c2sccc2n1 (stereo not drawn),1.361,
COc1ncc(CN(CCCN2CCOCC2)Cc2ccc(C)o2)cn1.O=C(O)CC(O)(CC(=O)O)C(=O)O,-12.51,
Cc1ccc2nc(-c3nc4c([nH]3)CCCNC4=O)cn2c1,,99.29
Cl.Cl.O=C([C@H]1CCCN1)N1CC2(CCNCC2)c2cc(Cl)ccc21,11.24,
FC(F)(F)c1cccc(OC2CCN(Cc3ncc[nH]3)CC2)c1,,-13.87
CSc1ccc(CN2CCCC3(CNC(=O)c4ccccc4O3)C2)cc1 (stereo not drawn),60.61,
CNC(=O)c1ccc(CN(C)C(=O)Nc2nnc(C(C)C)s2)cc1,,1.168
CC(CC(=O)N1CCN(c2cnccn2)CC1)c1ccc(F)cc1 (stereo not drawn),,-67.22
CN(C)CCn1ccc2cc(NC(=O)NCc3ncnn3C)ccc21,-3.411,
CC(C)(C)NC(=O)NC(=O)CNc1c(F)cccc1N1CCCC1,,-52.35
O=C(c1cc(-c2ccn(CC3CC3)n2)n2ccccc12)N1CCOCC1,100.3,
Fc1ccccc1C1NCCc2cc3c(cc21)OCCO3 (stereo not drawn),18.61,
COCC1CN(Cc2ccoc2)Cc2nn(C)cc21.O=C(O)C(F)(F)F (stereo not drawn),,26.18
CO[C@H]1C[C@@H]2CN(C(=O)Cc3ccc(C)s3)C[C@@H]2C1,15.04,
CNc1oc(-c2ccc(S(=O)(=O)N(C)C)o2)nc1C#N,,-28.85
CNC(=O)CC1CCN(Cc2nc(-c3ccc(SC)cc3)oc2C)CC1,15.19,
CC(C)(C)SCC(=O)NCCc1csc(N2CCCC2)n1,,-0.8864
COC1CN(C(=O)CC(C)(C)C)CCC(=O)N(C)c2ccccc21 (stereo not drawn),-11.06,
CCn1c(CN2CCCC(O)(c3ccc(F)cc3)CC2)cnc1SC.O=C(O)CC(O)(CC(=O)O)C(=O)O (stereo not drawn),-0.3019,
